From PubChem BioAssay
Mdm2-MdmX inh – inhibitors of human Mdm2-MdmX association, primary screen, cell-based, luminescence, split luciferase, SaOS-2, uHTS; SaOS-2 split-luciferase Mdm2/MdmX complementation; actives 3% (n = 330,000); Protein Mdm4 (Homo sapiens) + E3 ubiquitin-protein ligase Mdm2 (Homo sapiens), …; inhibition, % at 8 µM;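 active means inhibition of at least 50% at 8 µM in the primary screen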
KKLEB tox – cytotoxicity in KKLEB CF airway cells, primary screen, cytotoxicity control for CF NF-kB inhibitor project, cell-based, uHTS, fluorescence assay plates. KKLEB CF airway cells viability, ATPlite luminescence, overnight; stronger effect = lower value; cells stimulated with P. aeruginosa culture filtrate. activity change (cytotoxicity), % at 5 µM. actives 0.36% (n = 360,000);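 active means corrected activity change at or below -50% at 5 µM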
HIF-2a inh – HIF-2a reporter inhibitors, primary screen, luminescence, 786-0 RCC cells. 786-0 RCC cells HIF-2a reporter, luciferase luminescence, overnight. inhibition, % at 18.8 µM. actives 0.72% (n = 360,000). AID 624352, 2012;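 active means inhibition of the luminescence signal of 40% or more relative to plate controls, in a single-dose primary screen at 18.75 µM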
Peg3 prom inh-1 – Peg3 promoter-driven luciferase inhibitors, primary screen, cell-based, HeLa, luciferase luminescence; HeLa PEG-Prom luciferase reporter, overnight; inhibition, % at 20 µM; actives 1.7% (n = 360,000); AID 588405, 2011;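 active means inhibition of at least 50% at 20 µM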
ABHD5 PLIN5 PPI – ABHD5-PLIN5 interaction inhibitors, primary screen, cell lysate, split luciferase complementation, luminescence; Perilipin-5 (Homo sapiens) + 1-acylglycerol-3-phosphate O-acyltransferase ABHD5 (Homo …; Split G. princeps luciferase complementation, 4 h; inhibition, % at 4 µM; actives 0.78% (n = 360,000);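 active means inhibition above the mean inhibition across every tested compound plus 3 SD, cut at about 22% in these data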
CF NFkB inh – inhibitors of PAF-induced NF-kB signaling, primary screen, cell-based, GFP fluorescence, uHTS. KKLEB NF-kB-GFP reporter, GFP fluorescence overnight. inhibition, % at 5 µM. actives 0.86% (n = 360,000). AID 588850, 2011;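 active means at least 50% inhibition at 5 µM, scaled per plate between neutral and stimulator controls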;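 further: PAF is a Pseudomonas aeruginosa culture filtrate used as stimulus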
Mdm2 MdmX conf-1 – Mdm2-MdmX complex disruptors, retested hits, confirmation, luminescence, single concentration; shares compounds with Mdm2-MdmX inh; Mdm2-MdmX binding, luminescent assay; inhibition, % at 8 µM; actives 55% (n = 10,000); in the data active means inhibition above about 40%
FLuc counter – full-length luciferase signal inhibition, confirmation, counter-screen for Mdm2/MdmX interaction inhibitor project, cell-based, single concentration, SaOS-2 | actives 77% (n = 6,200) | inhibition, % at 8 µM | SaOS-2 full-length luciferase counterscreen, luminescence | shares compounds with Mdm2-MdmX inh;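 active means mean inhibition at 8 µM reaching about 37%, which flags the compound as non-specific, limit read from the data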;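 further: p53-null SaOS-2 cells with luciferase driven by a doxycycline-inducible promoter; compound on cells about two nights before reading with doxycycline added after day one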
Peg3 prom inh-2 – Peg3 promoter reporter inhibitors, retest, confirmation, cell-based, HeLa, luciferase reporter, single concentration. HeLa PEG-Prom luciferase reporter, luminescence, overnight. actives 84% (n = 1,300). inhibition, % at 20 µM. AID 602417, 2012. shares compounds with Peg3 prom inh-1;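 active means at 20 µM dose, 40% or more inhibition averaged across four replicates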
ABHD5 PLIN5 conf – ABHD5-PLIN5 interaction inhibitors, confirmation, biochemical, luminescence; shares compounds with ABHD5 PLIN5 PPI; inhibition, % at 4 µM; actives 67% (n = 2,200); AID 651612, 2012; in the data active means inhibition above about 23%
HNF4 split-luc – HNF4 dimerization inhibitors, counter-screen for ABHD5-PLIN5 interaction inhibitor project, biochemical, split-luciferase complementation, luminescence; shares compounds with ABHD5 PLIN5 PPI; inhibition, % at 4 µM; actives 77% (n = 2,200); AID 651674, 2012;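 active means mean inhibition across replicate wells exceeding the computed hit threshold, cut at about 13% in these data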;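 further: light from luciferase halves that rejoin when HNF4 fusion proteins dimerize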
Mdm2 MdmX conf-2 – retested Mdm2-MdmX interaction blockers, confirmation, cell-based, luminescence, single concentration, set 2. shares compounds with HIF-2a inh. SaOS-2 split-luciferase Mdm2/MdmX complementation. inhibition, % at 8 µM. actives 99% (n = 740). AID 504601, 2011;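 active means mean inhibition of the luminescence signal across two replicates at or above 26 percent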
HIF-2a inh conf – HIF-2a reporter inhibitor retest, confirmation, luminescence, 786-0 RCC cells; shares compounds with HIF-2a inh; HIF-2a luciferase reporter luminescence, overnight; inhibition, % at 18.8 µM; actives 56% (n = 1,800); AID 651580, 2012;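 active means mean inhibition across four replicates of at least 40 percent at the single tested concentration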
HIF-1a counter – HIF-1a luciferase reporter signal reduction – MiaPaCa-2 cells, single concentration, counter-screen for HIF-2a inhibitor project, confirmation; MiaPaCa-2 HIF-1a luciferase reporter, desferoxamine, overnight; inhibition, % at 18.8 µM; shares compounds with HIF-2a inh; AID 651589, 2012; actives 72% (n = 1,800);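 active means mean inhibition of the reporter signal across four replicates at the single tested dose of 50% or more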
Each line names hits and unclear results; the compound was inactive in the other large screens (follow-up assays come after a bar, where shown). In the library only some 4.6% were active in any assay of this set; here they are far more common.

COc1ccc(Cn2c(SCc3ccc(C)cc3)nc3cc(OC)c(OC)cc3c2=N)cc1Cl	Mdm2-MdmX inh 94, KKLEB tox -94, HIF-2a inh 91, Peg3 prom inh-1 99, CF NFkB inh 96 | Mdm2 MdmX conf-1 100 | FLuc counter 51 | Mdm2 MdmX conf-2 103 | HIF-2a inh conf 60 | HIF-1a counter 105
C(=NNc1nnn(Cc2ccccc2)n1)c1ccccc1	none (no result: Mdm2-MdmX inh)
CCOC(=O)C(C)(C)N(Cc1ccc(C)cc1)S(=O)(=O)c1ccc(Cl)c([N+](=O)[O-])c1	Mdm2-MdmX inh 96, HIF-2a inh 61, Peg3 prom inh-1 105 | Mdm2 MdmX conf-1 66 | FLuc counter 71 | HIF-2a inh conf inactive | HIF-1a counter 105
O=S(=O)(c1ccccc1)c1ncc(C(F)(F)F)cc1Cl	Mdm2-MdmX inh 61, KKLEB tox -86, HIF-2a inh 96, Peg3 prom inh-1 71, CF NFkB inh 89 | Mdm2 MdmX conf-1 inactive | HIF-2a inh conf inactive | HIF-1a counter inactive
CN(C)CCCN(C(=O)c1cc2cc([N+](=O)[O-])ccc2s1)c1nc2cc3c(cc2s1)OCCO3	Mdm2-MdmX inh 96.8, KKLEB tox -93.7, HIF-2a inh 75.6, Peg3 prom inh-1 100.5, CF NFkB inh 80.5 | Mdm2 MdmX conf-1 65.1 | FLuc counter 77.2 | HIF-2a inh conf inactive | HIF-1a counter 104.0
CCOC(=O)C1(Cc2ccccc2C)CCCN(C(=O)c2ccc(C(C)=O)s2)C1 (stereo not drawn)	none (no result: Mdm2-MdmX inh)
O=C(c1ccc(Cl)cc1)N1CCCCC(Sc2nnc(-c3ccc4c(c3)OCO4)o2)C1=O (stereo not drawn)	Mdm2-MdmX inh 84, HIF-2a inh 64, Peg3 prom inh-1 54 | Mdm2 MdmX conf-1 82 | FLuc counter 50 | Peg3 prom inh-2 58 | HIF-2a inh conf 83 | HIF-1a counter 68
COc1ccc(CCC(C)N(C)Cc2ccccc2)cc1 (stereo not drawn)	none
CC(C)C1C(=O)N(Cc2cn(CCC3OCCCO3)nn2)CCS(=O)(=O)N1Cc1ccc(-c2ccc(Cl)cc2)cc1 (stereo not drawn)	none (no result: Mdm2-MdmX inh)
CCN(CC)c1ccc(/C=N/NC(=O)c2ccc3nc[nH]c3c2)c(O)c1	Mdm2-MdmX inh 73 | Mdm2 MdmX conf-1 83 | FLuc counter 53 | Mdm2 MdmX conf-2 82
Cc1onc(-c2ccccc2Cl)c1C(=O)NCc1cccnc1	none
Oc1ccc(Nc2nc(N3CCCC3)c3ccccc3n2)cc1	Mdm2-MdmX inh 85, HIF-2a inh 46, Peg3 prom inh-1 100 | Mdm2 MdmX conf-1 inactive | HIF-2a inh conf inactive | HIF-1a counter 104
COc1ccc(C2=C(C)C(N3CCN(C(=O)c4ccco4)CC3)=NS2(=O)=O)cc1	none
CCOC(=O)c1c(C)nc(C)c(C(=O)OCC)c1-c1ccc(Br)cc1	none
COc1cccc(-c2csc3ncnc(Sc4nnnn4C)c23)c1	Mdm2-MdmX inh 98, HIF-2a inh 47, Peg3 prom inh-1 88 | Mdm2 MdmX conf-1 80 | FLuc counter inactive | HIF-2a inh conf 43 | HIF-1a counter 98
COc1cc(-c2c(C#N)c(N)nc3c2CCCC3)ccc1O	none
O=C(Nc1ccc2nc3n(c(=O)c2c1)CCCC3)c1cc([N+](=O)[O-])ccc1F	Mdm2-MdmX inh 100, HIF-2a inh 48, Peg3 prom inh-1 111 | Mdm2 MdmX conf-1 91 | FLuc counter 52 | Mdm2 MdmX conf-2 103 | HIF-2a inh conf inactive | HIF-1a counter 105
COc1ccc(Cn2c(SCc3cc(C)ccc3C)nc3cc(OC)c(OC)cc3c2=N)cc1	Mdm2-MdmX inh 84, HIF-2a inh 95, Peg3 prom inh-1 104 | Mdm2 MdmX conf-1 100 | FLuc counter 51 | Mdm2 MdmX conf-2 103 | HIF-2a inh conf inactive | HIF-1a counter 107
Cc1cccc(/C=C/C(=O)c2ccc([N+](=O)[O-])o2)c1	Mdm2-MdmX inh 100, Peg3 prom inh-1 101, ABHD5 PLIN5 PPI 77, CF NFkB inh 90 | Mdm2 MdmX conf-1 100 | FLuc counter 53 | ABHD5 PLIN5 conf 104 | HNF4 split-luc 108 | Mdm2 MdmX conf-2 103
COc1ccc2c(c1)-c1c(ssc1=S)C(C)(C)N2	Mdm2-MdmX inh 92, CF NFkB inh 81 | Mdm2 MdmX conf-1 87 | FLuc counter 55 | Mdm2 MdmX conf-2 95
CCCN(CCC)C(=O)c1ccc2c(=O)n(Cc3ccco3)c(=S)[nH]c2c1	none
Cc1ccc(Nc2c(-c3ccccn3)nc3ccc(C)cn23)cc1	Mdm2-MdmX inh 74 | Mdm2 MdmX conf-1 90 | FLuc counter 52 | Mdm2 MdmX conf-2 86
O=C1c2[nH]nc(-c3ccccc3O)c2C(c2ccc(F)cc2)N1Cc1ccco1 (stereo not drawn)	none
